From PubChem
Sampled rows, rich in hits. Any-hit rate of the full collection: about 1.5%.
NadD block – inhibitors of S. aureus NadD, primary screen, biochemical, colorimetric, uHTS | inhibition, % at 20 µM | AID 602399, 2012 | purified NadD enzyme, colorimetric absorbance read-out | actives 0.78% (n = 360,000) | Nicotinate-nucleotide adenylyltransferase NadD (Staphylococcus aureus N315); in the data active = inhibition above about 26%
Neddylation inh – inhibitors of cullin neddylation, primary screen, biochemical, TR-FRET, uHTS, NAE and Ubc12. actives 0.58% (n = 360,000). NEDD8-conjugating enzyme Ubc12 (Homo sapiens) + NEDD8-activating enzyme E1 regulatory …. inhibition, % at 25 µM; in the data active = inhibition above about 36%
NPR2 activator – human GC-B receptor activators, primary screen, HEK293 GC-B cells, cGMP TR-FRET, EC30 CNP. Atrial natriuretic peptide receptor 2 (Homo sapiens), P20594. 0% at EC30 CNP, 100% saturating CNP. activation, % at 10 µM. actives 0.11% (n = 370,000). AID 1920062, 2024;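 active = activation at 10 µM reaching about 35% in either raw or pattern-adjusted values, limit read from the data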
NPR1 activator – GC-A stimulated cGMP production enhancers – HEK293 GC-A cells, cGMP TR-FRET, EC30 ANP, primary screen | actives 0.14% (n = 370,000) | activation, % at 10 µM | 0% at EC30 ANP, 100% saturating ANP | Atrial natriuretic peptide receptor 1 (Homo sapiens), P16066; in the data active = activation above about 40%
NadD conf – inhibitors of S. aureus NadD, confirmation, biochemical, colorimetric, single concentration. shares compounds with NadD block. purified S. aureus NadD, colorimetric enzyme assay. inhibition, % at 20 µM. actives 13% (n = 2,000). AID 624309, 2012; in the data active = inhibition mostly above about 42%, no sharp cut-off; inactive = mostly below about 42%
Large screens that a line does not name were inactive (follow-up assays come after a bar, where shown); ! = not confirmed by another sample.

Cc1ccccc1Nc1nc(-c2sc(NC(=O)c3ccco3)nc2C)cs1	NadD block 32.4 | NadD conf inactive
COc1ccc(-c2ccc3c(c2)S(=O)(=O)c2cccc(C(=O)N4CCN(c5c(Cl)cncc5Cl)CC4)c2C3=O)cc1OC	NadD block 44.2 | NadD conf inactive
C=CCN1[C@H](CC(C)C)COc2cc(F)ccc2S1(=O)=O	none (no result: NadD block, Neddylation inh)
O=C(CNc1cccc2ccccc12)N/N=C/C(Br)=C/c1ccccc1	NadD block 45 | NadD conf inactive
CCN(c1ccccc1)S(=O)(=O)c1ccc(NC(=O)c2nc(S(C)(=O)=O)ncc2Cl)cc1	none (no result: NPR2 activator, NPR1 activator)
Cc1cc(C)cc(NC(=O)/C=C/c2ccc([N+](=O)[O-])s2)c1	none
CCOc1ccc(C2C(C(=O)Nc3ccccc3)=C(C)N=c3s/c(=C/c4cccc(OCC(=O)O)c4)c(=O)n32)cc1 (configuration not stated)	NadD block 33 | NadD conf inactive
COc1ccc(C(=O)NNC(=S)NC(=O)c2cc(-c3ccccc3)nc3ccccc23)cc1	NadD block 49 | NadD conf 68
O=C(NCC1COCCO1)C1CCN(S(=O)(=O)c2ccc(Br)s2)CC1 (configuration not stated)	none (no result: NadD block, Neddylation inh)
Cc1cc(-c2csc(NC(=O)c3cccc(S(=O)(=O)N(C)C)c3)n2)c(C)n1-c1ccccc1	NadD block 49
Cc1ccc(-n2c(=O)c3cc4c(=O)n(-c5ccc(C)c(C)c5)c(=O)c4c(C(=O)c4ccc(C(=O)O)cc4)c3c2=O)cc1C	NadD block 33.9 | NadD conf inactive
O=C(Nc1ccc(N2CCCC2)cc1)c1cc(Br)ccc1Cl	NadD block 41 | NadD conf 55
CC1=NN(c2nc(-c3ccc(C)cc3)cs2)C(=O)C1N=Nc1ccccc1O (configuration not stated)	none
N=c1c(S(=O)(=O)c2ccc(Br)cc2)cc2c(=O)n3ccccc3nc2n1C1CCCCC1	NadD block 42 | NadD conf inactive
COc1ccc(-c2nc3ccccc3c(=O)n2CCCN2CCOCC2)cc1	none
O=C(Nc1ccc(Cl)cc1)Nc1ccc(N2CCCC2)c(S(=O)(=O)Nc2ccccc2Cl)c1	NadD block 33 | NadD conf inactive
CN(C)C(=O)NCCCC#Cc1ccccc1	none (no result: NadD block, Neddylation inh)
Cc1ccc2oc(=O)c3cc(C(=O)NCCCN4CCCCCC4)sc3c2c1	NadD block 37 | NadD conf inactive
CC1CCc2c(sc(NC(=O)c3ccccc3C(=O)O)c2C#N)C1 (configuration not stated)	none
CCOc1ccc(CCN2C(=O)C(=O)N([C@@H](CC(C)C)CN3CCC[C@H]3CN3C(=O)C(=O)NC[C@@H]3Cc3ccccc3)C[C@@H]2Cc2ccc(O)cc2)cc1	NadD block 34.7 | NadD conf inactive
O=C1C2C(c3cccc(/C=C/c4ccccc4)c3)CC=CC2C(c2ccc3ccccc3c2)N1Cc1ccccc1 (configuration not stated)	NadD block 31.8 (not shown: Neddylation inh) | NadD conf inactive
CCN(CC)S(=O)(=O)c1cccc(NC(=O)C2SC(=Nc3ccc(C)cc3C)C(C(=O)NCC3CCCO3)=C2N)c1 (configuration not stated)	NadD block 37 | NadD conf inactive
C#CCCCN([C@H](C(=O)OC)C(C)C)S(=O)(=O)c1ccc(F)cc1Br	none (no result: NadD block, Neddylation inh)
O=c1nc2s/c(=C\c3ccc(-c4ccccc4[N+](=O)[O-])o3)c(=O)n2nc1-c1ccccc1	NadD block 35.7 | NadD conf inactive
Cc1ccccc1C(=O)Nc1ccc(N2CCCC2)cc1	none
O=C(NC1CCCCN(Cc2cccc(Cl)c2)C1=O)c1cccc([N+](=O)[O-])c1 (configuration not stated)	none (no result: NadD block, Neddylation inh)
FC(F)(F)c1ccccc1Cc1c(-c2ccco2)nc2ccc(Br)cn12	NadD block 37 | NadD conf inactive
CC1CC2=C(NC(=S)NC2c2ccccc2F)/C(=C/c2ccccc2F)C1 (configuration not stated)	NadD block 32.4 | NadD conf inactive
Cc1cccc(COc2ccc(/C=N/NC(=O)c3nnn(-c4nonc4N)c3CN3CCCCC3)cc2)c1	NadD block 31 | NadD conf inactive
O=C(O)c1ccc(Nc2cc(Cl)c3nonc3c2[N+](=O)[O-])cc1	none
